Measured values: PubChem BioAssay AID1476 (National Center for Advancing Translational Sciences (NCATS), 2009)
Screen size: about 200,000 compounds; about 4,500 (2.2%) were called active. Not shown: some 12% with an inconclusive outcome. Only a selection was taken, and actives are over-represented in it overall. Values without a mark were called inactive. Calls follow the shape of the dose curve; as a rule, active = well fitted inhibition curve with a large enough effect; inconclusive = small, poorly fitted or top-dose-only effect, or effect the other way; inactive = flat fitted curve, though single readings scatter.

target: Cruzipain (Trypanosoma cruzi) (UniProt P25779); test: qHTS Assay for Promiscuous and Specific Inhibitors of Cruzain (without detergent); details: purified cruzain, Z-FR-AMC fluorescence, no detergent; also: nearly all actives have a fitted effect of over 40% in size;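 as to max response, negative = inhibition: plate controls were enzyme without inhibitor for no effect and buffer without enzyme for full effect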
Outline: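 Detergent-free condition (0.00005% Triton X-100) in acetate buffer pH 5.5 with DTT. 1.5 nM enzyme and compound were pre-mixed 15 min, then 2 uM Z-FR-AMC substrate added; reaction progress from fluorescence change between first and third reads (60 s).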
Potency is read from the fitted curve at half-maximal effect.

Chain of Cruzipain (Trypanosoma cruzi) (P25779 123-467 limits assumed): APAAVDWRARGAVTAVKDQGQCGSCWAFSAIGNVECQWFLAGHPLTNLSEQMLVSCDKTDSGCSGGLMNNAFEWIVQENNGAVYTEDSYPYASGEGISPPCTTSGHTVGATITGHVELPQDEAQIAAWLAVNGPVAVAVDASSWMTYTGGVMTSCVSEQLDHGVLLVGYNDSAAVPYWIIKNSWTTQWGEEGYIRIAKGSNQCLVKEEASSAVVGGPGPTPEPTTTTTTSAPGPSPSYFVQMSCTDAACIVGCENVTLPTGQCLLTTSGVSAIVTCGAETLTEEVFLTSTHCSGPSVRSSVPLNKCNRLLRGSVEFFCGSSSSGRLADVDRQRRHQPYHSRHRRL

For `O=C(Nc1cccc(Cl)c1)c1csnn1`, which max response, negative = inhibition is on record?
Its max response, negative = inhibition is -5.33%.

How did the max response, negative = inhibition turn out when `O=C(CNC(=O)c1ccco1)OCC(=O)c1ccccc1` was run?
The max response, negative = inhibition was -5.08%.

For `Fc1ccc2nc(Nc3nc4c(s3)CCCC4)sc2c1`, which Potency is on record?
Its Potency is 31.6 µM (active).

Which max response, negative = inhibition does the source give for `Cc1cccc(-n2ccnc2SCC(=O)Nc2cc(C(F)(F)F)ccc2Cl)c1` here?
The max response, negative = inhibition was -5.01%.

For `O=c1cc(-c2ccc(O)c(O)c2)oc2cccc(O)c12`, which max response, negative = inhibition is on record?
Its max response, negative = inhibition is 0.411%.

`CC(C)OCCCNc1ncnc2c1[nH]c1ccc(F)cc12` was tested. Which max response, negative = inhibition did it give?
Its max response, negative = inhibition is -22.4%.

`CN(C)c1ccc(-n2cccc2/C=C2/SC(=Nc3ccc(F)cc3)NC2=O)cc1` was tested. Which Potency did it give?
The Potency was 10 µM (active).

With `Cc1cc2c(c(=O)n1Cc1ccco1)C(c1ccccc1)C(C#N)=C(N)O2` (stereo not given) as the compound, how does the max response, negative = inhibition read?
Its max response, negative = inhibition is -4.14%.

How did the max response, negative = inhibition turn out when `COc1ccccc1N1CCN(C(CNC(=O)C(=O)NCc2ccc(C)cc2)c2cccnc2)CC1` (stereo not given) was run?
The max response, negative = inhibition was 1.39%.

`Cc1[nH]c2ccccc2c1C(c1ccccc1)c1cccs1` (stereo not given) was tested. Which max response, negative = inhibition did it give?
Its max response, negative = inhibition is 3.04%.

How did the max response, negative = inhibition turn out when `COc1ccc(Cl)cc1NC(=O)CCn1c(=O)c2cccn2c2ccccc21` was run?
Its max response, negative = inhibition is 26.4%.

Which max response, negative = inhibition does the source give for `Cc1ccc(S(=O)(=O)N(Cc2nc(-c3ccc(Cl)cc3)no2)C2CCCCC2)cc1` here?
Its max response, negative = inhibition is -17.5%.

`Cc1ccc2nc(COc3cccc(NC(=O)c4ccccc4Cl)c3)cc(=O)n2c1` was tested. Which max response, negative = inhibition did it give?
The max response, negative = inhibition was -3.57%.

How did the max response, negative = inhibition turn out when `COc1ccc(CNC(=O)Cn2nnc(-c3ccccc3F)n2)cc1` was run?
The max response, negative = inhibition was -5.04%.

For `Cc1ccccc1NC(=O)Cn1c(=O)n(Cc2ccco2)c(=O)c2ccc(C(=O)NC3CCCC3)cc21`, which max response, negative = inhibition is on record?
The max response, negative = inhibition was 4.88%.

How did the max response, negative = inhibition turn out when `CN(CC(=O)Nc1ccccc1F)S(=O)(=O)c1ccc2c(c1)c(=O)n(C)c(=O)n2C` was run?
The max response, negative = inhibition was -13.2%.

Which max response, negative = inhibition does the source give for `CC(=O)Nc1ccc(NC(=O)CCCc2nc(-c3ccc(C(C)(C)C)cc3)no2)cc1` here?
Its max response, negative = inhibition is -10.5%.

With `CNc1nc(-c2ccccc2OC)nc2ccccc12` as the compound, how does the max response, negative = inhibition read?
The max response, negative = inhibition was -18.4%.

How did the max response, negative = inhibition turn out when `CCS(=O)(=O)N1CCc2cc(C(=O)N3CCN(c4ccccc4OC)CC3)ccc21` was run?
Its max response, negative = inhibition is -11.9%.

Which max response, negative = inhibition does the source give for `Cc1cccc(-n2c(SCC(N)=O)nc3c(c2=O)C2(CCCCC2)Cc2ccccc2-3)c1` here?
Its max response, negative = inhibition is -0.318%.

`Cc1ccc(-c2ccc(CCC(=O)O)n2-c2ccc(C(N)=O)cc2)cc1` was tested. Which max response, negative = inhibition did it give?
Its max response, negative = inhibition is -3.67%.

For `COc1ccc(OC)c(CNC(=O)Cn2nc(C)c3c(C)n(-c4ccccc4)nc3c2=O)c1`, which max response, negative = inhibition is on record?
The max response, negative = inhibition was -8.59%.

Which Potency does the source give for `CCOc1ccc2nc(Cl)c(C3CC(c4ccccc4)=NN3C(=O)c3cccs3)cc2c1` (stereo not given) here?
The Potency was 7.94 µM (active).

For `CCn1c(C)c(C)c2cc(C(=O)N3CCN(c4cccc(C)c4C)CC3)ccc21`, which max response, negative = inhibition is on record?
The max response, negative = inhibition was -25.1%.

For `Cc1ccc(Nc2c(-c3ccc(C)cc3)nc3cnccn23)cc1`, which max response, negative = inhibition is on record?
Its max response, negative = inhibition is 5.6%.

Which max response, negative = inhibition does the source give for `Cc1ccc(CNC(=O)Cn2c(=O)ccc3cc(S(=O)(=O)N4CCCC4)ccc32)cc1` here?
Its max response, negative = inhibition is -9.4%.

`Cc1ccc(-c2nc3ccccc3[nH]2)cc1NC(=O)c1sc2ccccc2c1Cl` was tested. Which Potency did it give?
The Potency was 7.94 µM (active).

For `O=C(NCCN1CCOCC1)[C@H](Cc1ccccc1)N1C(=O)c2ccccc2C1=O`, which max response, negative = inhibition is on record?
The max response, negative = inhibition was -6.89%.

Which max response, negative = inhibition does the source give for `COc1ccc(S(=O)(=O)N(C)CC(=O)Nc2ccc3c(c2)OCCO3)cc1OC` here?
The max response, negative = inhibition was -3.41%.

`Cc1cc(C)c2nc(NC(=O)c3ccc4c(c3)OCO4)sc2c1` was tested. Which Potency did it give?
The Potency was 10 µM (active).

`COCCCNC(=S)NC(=O)c1ccc([N+](=O)[O-])cc1` was tested. Which max response, negative = inhibition did it give?
The max response, negative = inhibition was -9.94%.

How did the max response, negative = inhibition turn out when `CCc1nnc(SCc2nc(-c3cccc(C)c3)oc2C)c2cc3sc(C)cc3n12` was run?
Its max response, negative = inhibition is -17.8%.

With `Cc1cccc(-n2c(SCC(N)=O)nc3c(oc4ccccc43)c2=O)c1` as the compound, how does the max response, negative = inhibition read?
The max response, negative = inhibition was -3.27%.

`Cc1ccc(C)c(NC(=O)Cn2ccn(-c3ccc(F)cc3)c(=O)c2=O)c1` was tested. Which max response, negative = inhibition did it give?
Its max response, negative = inhibition is -16.8%.

Which Potency does the source give for `CCn1c(=N)c(S(=O)(=O)c2ccc(F)cc2)cc2c(=O)n3ccccc3nc21` here?
Its Potency is 20 µM (active).

With `COc1ccc(N2C(=O)NC(NS(=O)(=O)c3ccc(Cl)cc3)(C(F)(F)F)C2=O)cc1` (stereo not given) as the compound, how does the max response, negative = inhibition read?
The max response, negative = inhibition was -4.66%.

For `CNC(=S)N/N=C/c1ccc(OCc2ccccc2)c(Br)c1`, which Potency is on record?
The Potency was 25.1 µM (active).

With `CC(=O)c1c(O)c(C)c(O)c(Cc2c(O)c3c(c(C(=O)/C=C\c4ccccc4)c2O)OC(C)(C)C=C3)c1O` as the compound, how does the max response, negative = inhibition read?
The max response, negative = inhibition was 23.6%.

Which max response, negative = inhibition does the source give for `COC(=O)c1ccc(-c2nc3cc(NC(C)=O)ccc3o2)cc1` here?
Its max response, negative = inhibition is 5.54%.

With `O=C(c1cn(-c2ccccc2)nc1-c1cccnc1)N1CCCCC1` as the compound, how does the max response, negative = inhibition read?
The max response, negative = inhibition was -0.942%.

How did the max response, negative = inhibition turn out when `CC(C)CC(=O)Nc1cc(C(F)(F)F)ccc1N1CCOCC1` was run?
Its max response, negative = inhibition is -0.397%.

How did the Potency turn out when `N#Cc1ccc(-c2ccc(Cl)cc2)nc1Oc1ccc(F)cc1` was run?
Its Potency is 25.1 µM (active).

With `Cc1ccc(C(=O)COC(=O)c2cccc(N3C(=O)c4c(C)nc5ccccc5c4C3=O)c2)cc1C` as the compound, how does the Potency read?
The Potency was 7.94 µM (active).

Which max response, negative = inhibition does the source give for `COc1ccc(C(CC(=O)O)NC(=O)Cc2ccccc2)cc1` (stereo not given) here?
Its max response, negative = inhibition is 10.2%.

`Cc1ccc(C)c(NC(=O)C(OC(=O)c2ccc(C)s2)c2ccccc2)c1` (stereo not given) was tested. Which max response, negative = inhibition did it give?
Its max response, negative = inhibition is 12.2%.

For `Cc1cccc(N=C2NC(=O)/C(=C/c3cn(C)c4ccccc34)S2)c1`, which Potency is on record?
The Potency was 31.6 µM (active).

Which max response, negative = inhibition does the source give for `O=C(NCc1ccc2c(c1)CCN2C(=O)c1ccccc1)Nc1cc(F)ccc1F` here?
Its max response, negative = inhibition is -19.6%.

For `CCOC(=O)CNC(=O)c1cc2c(=O)n3cccc(C)c3nc2s1`, which max response, negative = inhibition is on record?
Its max response, negative = inhibition is -17.8%.

With `Cc1ccc(Nc2nnc(SCc3ccccc3)s2)cc1` as the compound, how does the max response, negative = inhibition read?
The max response, negative = inhibition was -12.9%.

How did the Potency turn out when `Cc1ccc(-n2nc3ccc(NC(=O)/C=C/c4ccco4)cc3n2)cc1C` was run?
The Potency was 12.6 µM (active).

With `COc1ccc(N(C)C(=O)CCS(=O)(=O)c2cccc3nsnc23)cc1` as the compound, how does the max response, negative = inhibition read?
The max response, negative = inhibition was -4.91%.

How did the max response, negative = inhibition turn out when `CCN(CC)S(=O)(=O)c1ccc2c(c1)N(CC(=O)NCC(C)c1ccccc1)C(=O)CO2` (stereo not given) was run?
The max response, negative = inhibition was 13.8%.

`Cn1nc(-c2ccccc2)c(CSc2cccc(Cl)c2)c1Cl` was tested. Which max response, negative = inhibition did it give?
The max response, negative = inhibition was 2.52%.

For `CC(Sc1oc(-c2ccco2)nc1S(=O)(=O)c1ccc(Br)cc1)c1ccccc1` (stereo not given), which max response, negative = inhibition is on record?
The max response, negative = inhibition was -8.99%.

How did the max response, negative = inhibition turn out when `CC(C)c1ccc(Cn2c(COc3ccccc3)nc3ccccc32)cc1` was run?
Its max response, negative = inhibition is -13.5%.

Which max response, negative = inhibition does the source give for `Clc1ccccc1-c1cc(NCCN2CCOCC2)ncn1` here?
Its max response, negative = inhibition is -3.09%.

Which max response, negative = inhibition does the source give for `Cc1ccc(-n2ncc3c(=O)n(Cc4cccc(C(F)(F)F)c4)cnc32)cc1C` here?
The max response, negative = inhibition was 6.16%.

For `CC(CCCc1ccccc1)NC(=O)c1nn(-c2ccc(Cl)cc2)nc1CO` (stereo not given), which max response, negative = inhibition is on record?
The max response, negative = inhibition was 4.3%.

Which max response, negative = inhibition does the source give for `COC(=O)C(NC(=O)c1ccc(OC)cc1)(Nc1ncc(S(=O)(=O)c2ccc([N+](=O)[O-])cc2)s1)C(F)(F)F` (stereo not given) here?
The max response, negative = inhibition was -9.17%.

For `CN(C)CCNC(=O)/C(=C/c1cccc([N+](=O)[O-])c1)NC(=O)c1ccccc1`, which max response, negative = inhibition is on record?
Its max response, negative = inhibition is -6.18%.

`O=C(CSc1ncc(-c2ccccc2)[nH]1)Nc1ccc(F)cc1F` was tested. Which max response, negative = inhibition did it give?
The max response, negative = inhibition was 8.99%.

For `COc1ccc(-c2oc3cc(OC)ccc3c2C(=O)c2ccc(C#N)cc2)cc1`, which Potency is on record?
The Potency was 12.6 µM (active).

For `O=C(c1ccccc1)N1CCN(c2ccc([N+](=O)[O-])c(NCc3ccco3)c2)CC1`, which max response, negative = inhibition is on record?
Its max response, negative = inhibition is -12.2%.

For `Cc1cc(C)c(NC(=O)Cn2c(SCC(=O)NCc3ccccc3)nc3ccccc32)c(C)c1`, which max response, negative = inhibition is on record?
The max response, negative = inhibition was 7.19%.

`CCOC(=O)c1sc(=S)n(-c2cccc(OC)c2)c1N` was tested. Which max response, negative = inhibition did it give?
Its max response, negative = inhibition is -7.85%.
